The source of these data is ChEMBL document CHEMBL4888484, “Replenishing the malaria drug discovery pipeline: Screening and hit evaluation of the MMV Hit Generation Library 1 (HGL1) against asexual blood stage Plasmodium falciparum ,using a nano luciferase reporter read-out” (2022).

SMILES strings stand for the structures. Hit rate of the full screen: of about 150,000 compounds, about 540 (0.36%) showed an effect of 50% or more. The entries come from a sample that favours strong results as a whole.

This assay deals with Plasmodium falciparum. As to the kind of experiment: Primary screen in NF54 nanoGlo assay, in single point, at 2uM, 72h; a lower Z score goes with more inhibition. It counts as functional, Erythrocyte. To be noted: timepoint 72 hour.
For orientation: % Inhibition means the change of the read-out against control, counted positive when it falls. `Cn1cnnc1[C@H]1CCCN(S(=O)(=O)N2CCCCC2)C1`: the “% Inhibition” value turned out to be -6% and the Z score is reported as 0.88.
Turning to `COc1ccc(NC(=O)c2sc3nc(C)c(C(=O)Nc4ccc(C)cc4C)c(-c4ccccc4Cl)c3c2N)cc1`, the “% Inhibition” value amounted to 38% and the Z score came to -3.76.
For the molecule `COc1ccc(-[n+]2c(-c3ccc(-c4ccccc4)cc3)cn3c2COCC3)cc1`, the “% Inhibition” value stood at 58% and the Z score is reported as -11.93.
`C[C@H](O)CN1CCN(Cc2cn3ccccc3c2C#N)CC1`: the “% Inhibition” value is -13% and the Z score is 2.38.
On the same counts, the results for `CCN(CC)C(=O)Nc1ccc(-c2c(C)nn(CC(N)=O)c2C)cc1` are 1% and -0.2.
Take `CCOc1ccc2c(n1)CCN(C(=O)c1ccsc1)C2`: the “% Inhibition” value is reported as 36% and the Z score was 1.41.
On the same counts, the results for `Cc1ccccc1N1CCN(C(=O)CC[C@@H]2CN(Cc3ccccn3)CC[C@@H]2N2CCOCC2)CC1` are 2% and -0.27.
Consider `CCc1cccc(Nc2nc3ccncc3n(C(C)C)c2=O)c1`, for which the “% Inhibition” value is on record as 1% and the Z score is on record as -0.13.
On the same counts, the results for `CCN(Cc1nc(C(N)=O)no1)Cc1c(F)cccc1Cl` are -6% and 1.04.
In the case of `CCCC(O)(CCC)CC(=O)N1CCN(C(=O)OCC)CC1`, the “% Inhibition” value is reported as -7% and the Z score is recorded as 0.63.
For the molecule `O=S(=O)(Nc1cccc2cccnc12)c1cccs1`, the “% Inhibition” value is recorded as 55% and the Z score was -5.93.
In the case of `COc1ccccc1CNc1nc2[nH]c3c(c(=O)n2n1)CCCC3`, the “% Inhibition” value is reported as 8% and the Z score amounted to -0.7.
In the case of `COC(C)(C)CCC[C@H](C)CCNCC(C)(C)N1CCOCC1`, the “% Inhibition” value was 1% and the Z score amounted to -0.18.
In the same order, the values of `COCC(=O)N1CCc2cc3ccc2[C@@H]1c1cccc(c1)OCCCNC(=O)c1cc(ccc1O)O3` are -2% and 0.47.
In the same order, the values of `CCn1cnc2c(N3CCC[C@H](CC(C)(C)C(N)=O)C3)ncnc21` are 8% and -1.51.
Consider `CCN1CCN(c2ccc(C(=O)Nc3cccc(-c4ccc5c(c4)CCO5)c3)cc2F)CC1`, for which the “% Inhibition” value is 18% and the Z score is reported as -2.82.
With `O=C(ON1C(=O)CCC1=O)c1cc2ccccc2[nH]1`, the “% Inhibition” value was found to be 61% and the Z score was -0.88.
On the same counts, the results for `CCOc1cccc(-c2ccc3nc(-c4cccc(OC)c4)c(CCC(=O)NCCN4CCCC4)n3c2)c1` are 59% and -11.14.
On to `COc1cc2ncc3c(-c4ccc(C)c(C)c4)n[nH]c3c2cc1OC`, for which the “% Inhibition” value was 51% and the Z score was -4.04.
In the same order, the values of `Cc1cccc2ncnc(N(C)C3CC[S+]([O-])CC3)c12` (stereo not given) are 3% and -0.52.
As for `Cc1ccc(S(=O)(=O)Nc2cc3nc4ccccc4nc3n2CCc2ccccc2)cc1`, the “% Inhibition” value was determined as 100% and the Z score is reported as -10.64.
In the same order, the values of `CN(Cc1ccccc1)C(=O)c1nc2ccccc2s1` are -10% and 1.35.
In the same order, the values of `COCCNC(=O)[C@@H](C)[C@@H]1CC[C@@]2(C)CC[C@H](NC(=O)CC(C)(C)C)[C@@H](C)[C@@H]2[C@H]1O` are 31% and -3.58.
With `Cc1ccc(C(N)=O)c(NCC2(N3CCN(C)CC3)CCCC2)n1`, the “% Inhibition” value is on record as -17% and the Z score is listed as 1.6.
On to `O=C(N/C(=N\c1ccc(F)cc1)N1CCN(Cc2cccc(F)c2)CC1)c1ccccc1`, for which the “% Inhibition” value is given as 2% and the Z score is -0.32.
Regarding `Cc1cc(NC(=O)c2ccccc2C(=O)c2ccc(Cl)cc2)ccc1N1CCCC1=O`, the “% Inhibition” value amounted to -10% and the Z score was 1.56.
Turning to `Cc1noc(C(F)(F)F)c1C(=O)NCC1(C2(O)CCC2)CC1`, the “% Inhibition” value was -10% and the Z score stood at 1.69.
In the same order, the values of `Cc1ccccc1OCC(=O)NS(C)(=O)=O` are -1% and 0.11.
On the same counts, the results for `COC1(C)CC(N(C)C(=O)[C@@H]2Cc3cncn3C(=O)N2)C1(C)C` (stereo not given in full) are -3% and 0.52.
In the same order, the values of `Cc1ccc(-n2cnc3c2CCN(C(=O)C(=O)Nc2c4c(nn2C)CCCC4)C3)cc1` are -13% and 1.99.
Consider `C[C@@]1(C(=O)NCc2ccccc2)Cn2nc(-c3ccccc3)cc2C(=O)N1C1CC1`, for which the “% Inhibition” value was determined as 9% and the Z score is on record as -1.39.
On the same counts, the results for `COCCCNC(=O)c1ccc(CN2C(=O)CCn3nccc32)cc1` are 13% and -1.46.
Consider `CCN1CCC(N(C)C(=O)Cc2csc(-c3cccnc3)n2)CC1`, for which the “% Inhibition” value came out at 61% and the Z score is recorded as 0.93.
In the same order, the values of `CCCN(CC(=O)N(Cc1ccco1)C[C@H]1CCCO1)C(=O)c1ccc(C)cc1` are -8% and 1.14.
Take `O=C(CC(F)(F)F)N1CCC[C@H](Oc2ncccn2)C1`: the “% Inhibition” value was 14% and the Z score is given as -1.95.
For the molecule `O=C(Nc1ccc(C2(c3ccc(NC(=O)c4ccc(F)cc4)cc3)c3ccccc3C(=O)c3ccccc32)cc1)c1ccc(F)cc1`, the “% Inhibition” value was 77% and the Z score was -2.85.
`COc1cccc([C@H]2CC(O)=Nc3c2ncn3-c2cccnc2)c1OC(C)C`: the “% Inhibition” value is 28% and the Z score is -3.13.
In the same order, the values of `O=C(Nc1onc2c1CCC2)c1ccc2ncsc2c1` are 0% and 0.01.
`C[C@H](Nc1nc(N2CCCCC2)nc2ccccc12)c1ccccc1`: the “% Inhibition” value was 40% and the Z score is reported as -5.78.
In the same order, the values of `CCCN1C(=O)c2ccccc2N2C(=O)CC[C@@]12C(=O)Nc1nc(C)cs1` are 2% and -0.31.
In the case of `O=C(Nc1c(C(=O)Nc2ccc(F)c(F)c2)oc2ccccc12)c1cc2ccccc2o1`, the “% Inhibition” value is on record as -13% and the Z score worked out at 2.46.
On to `CCn1cc(C(=O)Nc2ccc(OCCN3CC[C@H](C)C3)cc2)cn1`, for which the “% Inhibition” value is listed as 5% and the Z score is reported as -0.92.
For the molecule `Cc1cc(N2C[C@H]3CC[C@@H](C2)[C@H]3N(C)C)nc(Nc2cccc(O)c2)n1`, the “% Inhibition” value is on record as 77% and the Z score is -8.01.
On the same counts, the results for `Cc1cc(O)nc2ccc(NC(=O)c3cccc(F)c3)cc12` are 5% and -0.52.
Consider `CCc1c(C)nn2c(c1C)c(-c1ccccc1)[n+]1c(C)c(CC)c(C)nc21`, for which the “% Inhibition” value was found to be 53% and the Z score is -10.21.
Turning to `CCc1ccc([C@H]2NCCc3[nH]cnc32)nc1`, the “% Inhibition” value was found to be 55% and the Z score was -5.21.
Turning to `COc1ccc2cc(C(=O)NCc3ccnc(Oc4ccccc4)c3)[nH]c2c1`, the “% Inhibition” value is on record as -7% and the Z score stood at 1.13.
In the same order, the values of `Cn1c(COc2ccccc2C(N)=O)nnc1-c1ccc(Cl)cc1` are 3% and -0.35.
For the molecule `CC(C)Cc1noc(CNC(=O)c2nn(C)cc2Cl)n1`, the “% Inhibition” value is listed as -7% and the Z score was determined as 1.19.
On the same counts, the results for `c1ccc([C@@H]2CN(C3CC3)CC3(CCN(Cc4ccncc4)CC3)C2)cc1` are -1% and 0.23.
In the same order, the values of `COc1ccccc1-c1nnc2c3ccc(Cl)cc3nc(N3CCN(C(=O)c4ccc(C)cc4)CC3)n12` are -13% and 1.38.
On the same counts, the results for `CC1(C)NC(=O)N(CC(=O)N2CCC[C@H]2c2ccc3c(c2)OCCCO3)C1=O` are -13% and 1.7.
As for `CN(Cc1ccsc1)C(=O)c1cc2ccccc2[nH]1`, the “% Inhibition” value worked out at 58% and the Z score is given as -6.32.
Turning to `Cc1ccc(CNC(=O)NCC(=O)N2CCC=C(F)C2)cc1`, the “% Inhibition” value is given as 0% and the Z score was 0.03.
On the same counts, the results for `CC(C)(C)c1cc(NC(=O)CCCc2ccccc2)n([C@H]2CCS(=O)(=O)C2)n1` are -2% and 0.38.
Turning to `CCN(C)C1(CNC(=O)c2ccc(-c3cc(F)ccc3O)cc2)CCCC1`, the “% Inhibition” value was 55% and the Z score is -0.99.
In the same order, the values of `Nc1nc(C2CC(N)C2)cc(N2CCC(Oc3ccccc3Cl)CC2)n1` (stereo not given) are 50% and -7.79.
Turning to `c1ccc(-c2cc([C@@H]3NCCc4[nH]cnc43)on2)cc1`, the “% Inhibition” value was -4% and the Z score is given as 0.56.
In the case of `CCNC(=O)N1CCN(c2ccc(-c3noc(C(F)(F)F)n3)cn2)CC1`, the “% Inhibition” value was determined as 12% and the Z score is -1.6.
In the same order, the values of `COc1ccc(C(=O)CN2C=CCC=C2c2nc(-c3ccc(Cl)cc3)cs2)cc1` are 75% and -6.73.
On the same counts, the results for `Cc1ccc(C2=C[C@@H](c3ccc(Cl)cc3)n3nc(NC(=O)c4ccccc4)nc3N2)cc1` are 84% and -8.34.
On the same counts, the results for `Cc1noc2ncnc(N3CCC4(CC3)CC(=O)N(Cc3ccccc3)C4)c12` are -6% and 0.71.
Turning to `CN(C)[C@H]1CCN(CC(=O)NC2(c3cc(F)ccc3F)CC2)C1`, the “% Inhibition” value is reported as 8% and the Z score was -1.27.
On the same counts, the results for `O=C1C2CCCCN2C(=O)N1CC(O)COc1ccc(F)cc1` (stereo not given) are -5% and 0.77.
Take `OCCN(CCO)c1ccc2ccccc2c1`: the “% Inhibition” value was 7% and the Z score is -0.86.
On the same counts, the results for `Cn1c(C(=O)Nc2cc(F)ccc2NC(=O)c2ccccn2)cc(Cl)c1Cl` are -27% and 2.71.
`COc1ccnc(NCCCNc2nccc(OC)n2)n1`: the “% Inhibition” value is -4% and the Z score is 0.53.
`Cc1cccc([C@@H](NC(=O)CC2OCCCO2)C(F)(F)F)c1`: the “% Inhibition” value is recorded as 3% and the Z score was -0.38.
On to `CCC(C)CS(=O)(=O)NC(C)C1CC1` (stereo not given), for which the “% Inhibition” value is listed as -4% and the Z score was determined as 0.39.
In the same order, the values of `CC[C@@H](CNc1cc(NC2CC2)ncn1)C(=O)O` are -7% and 1.58.
As for `Cc1nc2c(c(NC(=O)Cc3ccccc3)nn2C)c(C)c1Cl`, the “% Inhibition” value is -8% and the Z score was 0.76.
In the case of `CC(COC1CCOC1)NC(=O)C1CCC(=O)C(C)C1` (stereo not given), the “% Inhibition” value came out at -1% and the Z score is recorded as 0.21.
In the same order, the values of `Cc1nn(C(C)C)c(C)c1CN(C)C(=O)c1cc(C#N)c[nH]1` are 0% and -0.07.
In the same order, the values of `CC1=CN(c2ccc(Br)cc2)C(=O)N(c2ccccc2)N=C1C` are -45% and 5.24.
As to `CCc1nnc(NCC(C)(C)CCS(C)(=O)=O)c(C#N)c1CC`, the “% Inhibition” value is on record as 2% and the Z score is -0.31.
In the same order, the values of `CN(C(=O)Cn1c(=O)n(C)c(=O)c2ccccc21)C1CCCCC1` are -1% and 0.19.
On the same counts, the results for `COc1ccccc1C(=O)NC1=NN2C(=NC(c3ccc(Cl)cc3)=C[C@H]2c2ccccc2)N1` are -8% and 0.83.
Take `O=C(NC[C@H]1OC[C@@H](NCc2cccnc2)[C@@H]1O)c1ccc(F)cc1`: the “% Inhibition” value was -7% and the Z score was determined as 0.99.
On to `CC(C)c1nc(C(=O)Nc2[nH]nc(C3CC3)c2C#N)cs1`, for which the “% Inhibition” value is -25% and the Z score is listed as 3.79.
In the same order, the values of `C[C@H]1CN(C2=Nc3ccc(C(F)(F)F)cc3Oc3ccccc32)CCN1C(=O)C1CCCCC1` are -10% and 0.96.
In the same order, the values of `COc1cccc2c(Nc3ccc(C(=O)O)cc3)cc(C)nc12` are -3% and 0.28.
For the molecule `COc1ccc2[nH]c3c(c2c1)CCN(C(=O)c1ccc(C)c(C)c1)[C@@H]3c1ccccc1OC`, the “% Inhibition” value is on record as 84% and the Z score is recorded as -11.27.
In the same order, the values of `CCCN1CCN(C(=O)c2ccnc(N3CCN[C@H](c4ccccc4)C3)c2)CC1` are -13% and 1.36.
With `Cn1nc(N2CC[C@H](NC(=O)C3CCCCC3)C2)ccc1=O`, the “% Inhibition” value was -6% and the Z score is given as 0.81.
`OC1=Nc2c(ncn2-c2cccnc2)[C@@H](c2ccc(F)c(F)c2)C1`: the “% Inhibition” value is listed as 0% and the Z score was -0.05.
